Screening results deposited in PubChem BioAssay by several laboratories.
Most compounds without a hit are left out; they make up all but 3.9% or so of the library.
TRAIL sens C8: caspase-8 TRAIL sensitization; hit rate 1% among 360,000; inhibition (viability loss, TRAIL sensitization), % at 10 µM; NB7+C8 cells + TRAIL, ATPlite viability luminescence; AID 624354;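 active means compounds causing at least 50% loss of cell viability in the single-dose screen, relative to plate controls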
aSyn 5UTR inh: 5' untranslated region of α-synuclein, MLPCN primary screen | alpha-synuclein 5'UTR reporter, inhibitor activity | inhibition, % (tested at 7.5 µM) | hit rate 0.82% among 300,000; in the data active means inhibition above about 60%;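 further: H4 neuroglioblastoma cells stably carrying SNCA 5'UTR luciferase fusion; 0% = DMSO wells and 100% = positive control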
HIF-2a inh: inhibitors of HIF-2a; 786-0 RCC cells HIF-2a reporter, luciferase luminescence, overnight; inhibition, % at 18.8 µM; hit rate 0.72% among 360,000; AID 624352;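 active means inhibition of the luminescence signal of 40% or more relative to plate controls, in a single-dose primary screen at 18.75 µM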
TWEAK-Fn14 inh: TWEAK-Fn14 signaling inhibition. TWEAK-stimulated Fn14 reporter cells, luciferase luminescence, 8 h. hit rate 2% among 360,000. inhibition, % at 10 µM. AID 1159606; in the data active means inhibition above about 50%
TROY signal inh: TROY signaling inhibition. Q293 LMP1-TROYcd NF-kB luciferase reporter, 4 h. inhibition, % at 10 µM. AID 1347056. hit rate 0.98% among 360,000;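 active means compounds whose plate-normalised and pattern-corrected inhibition of the luciferase reporter signal at the single screening dose is 50% or more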
HSP90 refold inh: inhibitors of HSP90 luciferase refolding in rabbit reticulocyte lysate; luciferase refolding luminescence, 3 h; inhibition, % at 5.6 µM; hit rate 0.91% among 290,000; AID 1789;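 active means inhibition above the screen-wide mean plus 3 SD, computed separately per campaign, cut at about 16% in these data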;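 further: 0% = DMSO wells and 100% = 60 µM geldanamycin wells; inhibitors lower the luminescence because luciferase stays unfolded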
* marks the source's active call; other numbers are inactive results; · = no result shown.

SMILES	TRAIL sens C8	aSyn 5UTR inh	HIF-2a inh	TWEAK-Fn14 inh	TROY signal inh	HSP90 refold inh
Cn1ncc(Cl)c1C(=O)Nc1ccc2c(c1)OCO2	4	-34	-63	1	-32	-2
O=S(=O)(c1cccc(NC(=S)N2CCN(c3ccccc3)CC2)c1)C(F)F	-2	5	-14	47	29	-4
CCCNC(=O)c1ccc(S(=O)(=O)c2ccc(OC)cc2)c([N+](=O)[O-])c1	12	15	32	72*	23	-1
Cc1ccc(Cn2ncc3c(N4CCN(c5ccc(C)cc5)CC4)ncnc32)cc1	41	30	12	61*	31	1
O=C(/C=C/c1ccccc1)NC(NC(=S)Nc1ccc(Cl)cc1)C(Cl)(Cl)Cl (stereo not drawn)	52*	-18	16	67*	42	0
COc1cccc(C(=O)Cn2c(=N)n(C)c3ccccc32)c1	59*	86*	-53	28	-33	4
Cc1cc(/C=C2\SC(=S)N(Cc3ccco3)C2=O)c(C)n1-c1ccccc1	22	-74	-38	62*	4	6
Cc1ccc2nc(-c3ccc(SCC(=O)Nc4nnc(C)s4)nc3)[nH]c2c1	54*	-94	-35	25	-49	0
COC(=O)c1ccc(CN2C(=O)NC3(CCCCC3C)C2=O)o1 (stereo not drawn)	14	7	12	53*	·	0
COc1cccc(/C=C2\SC(=S)N(CCCC(=O)N3CCCCC3CCO)C2=O)c1 (stereo not drawn)	10	3	69*	32	10	7
O=C(Nc1cnc2ccccn2c1=O)c1ccc(Cl)cc1Cl	62*	53	-14	82*	73*	15
COc1ccc(Cc2c(-c3ccco3)nc3ccc(Br)cn23)c(C)c1	-4	·	-21	57*	-7	·
O=C(Nc1ccc(N2CCN(C(=O)c3ccco3)CC2)c(Cl)c1)c1cc2ccccc2o1	61*	-26	-28	97*	72*	2
CC(C=NNC(=O)C(=O)NN=CC(C)=Cc1ccccc1)=Cc1ccccc1	15	·	-124	12	-42	·
O=C(Nc1ccc(N2CCN(C(=O)c3ccccc3)CC2)c(Cl)c1)c1ccco1	19	27	-11	6	35	6
CCN(CC)C(=O)c1[nH]cnc1C(=O)Nc1ccc(C)cc1	-11	·	2	-11	-2	·
Cc1cc(C)nc(NC(=O)CN2C(=O)c3ccccc3S2(=O)=O)n1	-15	1	10	-9	16	·
C=CCOC(=O)Nc1nc(CCNC(=O)OCc2ccccc2)c(C(=O)OC)s1	13	·	3	·	·	·
O=C1C=C(c2cccs2)C[C@H](c2ccccc2)[C@H]1n1nnc([N+](=O)[O-])n1	20	71*	30	30	2	-2
COc1cccc(-c2ccc3ncnc(NCc4cc(C)cs4)c3c2)c1	-1	·	12	77*	42	·
O=C(Nc1cccc(F)c1)c1c(F)c(F)c(F)c(F)c1F	-1	-11	7	11	-7	2
COc1ccc(S(=O)(=O)Nc2ccccc2-c2nnn(CC(=O)Nc3ccccc3OC)n2)cc1	4	-25	22	28	28	-1
CCSc1nc(N2CCCCC2)c2c(c1C#N)CCCC2	2	40	27	94*	·	-1
CCc1cccc(NC(=O)COC(=O)C2COc3ccccc3O2)c1 (stereo not drawn)	2	·	14	7	1	·
Cc1cccc(N(C(=O)CNC(=O)c2ccco2)C(C(=O)NC2CCCCC2)c2cccnc2)c1 (stereo not drawn)	0	6	19	12	11	-4
SMILES	TRAIL sens C8	aSyn 5UTR inh	HIF-2a inh	TWEAK-Fn14 inh	TROY signal inh	HSP90 refold inh
CCCCCc1c2c(cc(O)c1C(=O)O)OC(=O)c1c(cc(OC)cc1C(=O)CCCC)O2	5	9	9	14	62*	-11
CC(C)N(C(=S)Nc1cc(S(=O)(=O)N2CCOCC2)ccc1Cl)c1ccccc1	-12	7	18	9	-7	0
CCN1CCN(c2nc(S(=O)(=O)c3ccc(C)cc3)c(Cl)s2)CC1	6	-21	-5	0	51*	3
Oc1c(CN2CCOCC2)cc(COCc2ccccc2)c2cccnc12	53*	114*	17	15	9	5
CC1CCCC(C)N1C(=O)CN1C(=O)c2ccccc2S1(=O)=O (stereo not drawn)	-3	·	-2	6	-8	·
CCCCc1ccc(C2C3=C(CC(C)(C)CC3=O)NC3=C2C(=O)c2ccccc23)cc1 (stereo not drawn)	12	-10	19	57*	33	0
COc1cccc2c1C(=O)c1c(O)c3c(c(O)c1C2=O)C[C@@](O)(C(=O)CO)C[C@@H]3O[C@H]1C[C@H](N)[C@H](O)[C@H](C)O1	62*	109*	19	87*	5	7
